These results are taken from PubChem BioAssay AID2320 (National Center for Advancing Translational Sciences (NCATS), 2010).

Each structure is given as a SMILES string. Records with an inconclusive call do not appear. Active and inactive are the calls of the source. Calls follow the shape of the full dose curve.
Potency is read from the fitted curve at half-maximal effect.

This test in a line: A qHTS for Small Molecule Inhibitors of Shiga Toxin (Confirmatory). Also: nearly all actives have a fitted effect of over 75% in size. As to activity, positive = inhibition of toxin: 0% is about no effect. Conditions: Cell-based Shiga toxin protection reporter assay; series mostly up to 38.3 µM; activity, positive = inhibition of toxin: at the top concentration. (In general: In qHTS, concentration-response curves come from the screen itself.)
In the case of `Cc1ccc(-c2nnc(SCC(=O)NC3CCCC3)n2C)cc1`, the “activity, positive = inhibition of toxin” value was -30.6% (inactive).

Turning to `Cc1cc(N/C=C\c2nnnn2-c2ccccc2)no1`, the Potency is 22.5 µM (active).

On to `COc1ccc(C(=O)Nc2ccccc2C(=O)NCc2ccco2)cc1`, for which the Potency is 5.65 µM (active).

Take `CCOc1ncccc1C(=O)Nc1c(C)n(C)n(-c2ccccc2)c1=O`: the “activity, positive = inhibition of toxin” value is -36% (inactive).

With `Cc1ccc(CSc2nnc(CCCCCNC(=O)OC(C)(C)C)o2)cc1`, the “activity, positive = inhibition of toxin” value is 6.27% (inactive).

As to `O=C(COc1ncnc2ccccc12)NCCC1=CCCCC1`, the “activity, positive = inhibition of toxin” value was 11.9% (inactive).

`Nc1nc(-c2nn(Cc3ccccc3F)c3ncccc23)ncc1C1CC1`: the “activity, positive = inhibition of toxin” value was 13.7% (inactive).

In the case of `Cc1cc(C)c2nc(-c3ccccn3)cc(C(=O)NCc3ccco3)c2c1`, the Potency was 15.9 µM (active).

Take `CC(C)(C)C1CCC(C(=O)OCC(=O)c2ccc[nH]2)CC1` (stereo not drawn): the Potency is 2.52 µM (active).

Regarding `CCN1CCN(Cc2nnc(-c3ccc(C)cc3)o2)CC1`, the “activity, positive = inhibition of toxin” value is -16.1% (inactive).

On to `O=C(c1cc2c(s1)-c1ccccc1OC2)N1CCN(c2ccccc2)CC1`, for which the “activity, positive = inhibition of toxin” value was -19.8% (inactive).

On to `Cc1cnc(NC(=O)c2ccc(-c3nc4ccccc4s3)o2)s1`, for which the Potency is 17.9 µM (active).

In the case of `COc1ccccc1CN(Cc1cccnc1)S(=O)(=O)c1ccc(-n2cnnn2)c(OC)c1`, the “activity, positive = inhibition of toxin” value was -24.3% (inactive).

With `O=C(Nc1ccc(/C=C/c2nc3ccccc3o2)cc1)c1ccc(F)cc1`, the Potency was 3.18 µM (active).

With `O=c1cc(-c2cccc(F)c2)[nH]c2ccc(Cl)cc12`, the “activity, positive = inhibition of toxin” value was -10.8% (inactive).

As for `COc1ccc(C(=O)CC(=O)C(=O)Nc2ccc(C)cc2Cl)cc1`, the “activity, positive = inhibition of toxin” value was 17.8% (inactive).

As to `OC1C[N+]2(CCCCC2)C1`, the “activity, positive = inhibition of toxin” value is -28.4% (inactive).

Turning to `COc1ccccc1CNC(=O)Cn1cc([N+](=O)[O-])ccc1=O`, the “activity, positive = inhibition of toxin” value is 32.9% (inactive).

In the case of `O=C(Nc1cccc(-c2csc(Nc3ccc(Cl)cc3)n2)c1)c1ccccc1`, the Potency is 6.34 µM (active).

With `CCOC(=O)c1[nH]c2ccc(OC)cc2c1NC(=O)C(C)N1CCC2(CC1)OCCO2` (stereo not drawn), the “activity, positive = inhibition of toxin” value was -37.1% (inactive).

Consider `CN1CCN(Cc2ccc(N)cc2)CC1`, for which the “activity, positive = inhibition of toxin” value was 30.4% (inactive).

Turning to `CC1CC(C)CN(C(=O)C(NS(=O)(=O)c2ccc(Br)s2)c2ccccc2)C1` (stereo not drawn), the Potency is 2.25 µM (active).

As for `C=C1C(O)C2OC3(CCC(/C=C/C(C)C4CC(C)=CC5(OC(CC(C)(O)C(=O)O)CCC5O)O4)O3)CCC2OC1C(O)CC(C)C1OC2(CCCCO2)CCC1C` (stereo not drawn), the Potency was 20 µM (active).

On to `COc1ccc(/C=C/c2nnc(NC(=O)CSc3ccc(Cl)cc3)s2)cc1`, for which the Potency is 11.3 µM (active).

As for `CCN(CCn1cccn1)Cc1nc(-c2ccccc2)no1`, the “activity, positive = inhibition of toxin” value is 7.23% (inactive).

With `Cc1nn(C2CCCCC2)c(N)c1-c1ccccc1`, the “activity, positive = inhibition of toxin” value is 17.1% (inactive).

For `COc1ccccc1C(=O)Nc1nnc(SCC(=O)Nc2ccc3c(c2)oc2ccccc23)s1`, the Potency is 3.18 µM (active).

Take `Cn1c(=O)c2ncn(CC(=O)NCCOc3ccccc3)c2n(C)c1=O`: the “activity, positive = inhibition of toxin” value was -16.7% (inactive).

Consider `COc1ccc(N(CCC#N)S(=O)(=O)c2ccc(Cl)cc2)cc1`, for which the “activity, positive = inhibition of toxin” value was 5.18% (inactive).

On to `CC(=O)Nc1ccc(N2N=C(C)C(N=Nc3ccccc3)C2=O)cc1` (stereo not drawn), for which the Potency was 11.3 µM (active).

Turning to `COc1ccccc1N(CCC#N)C(=O)CSc1nc(-c2ccccc2)cn1N`, the “activity, positive = inhibition of toxin” value was 28.7% (inactive).

Consider `COc1ccc(C(=O)CSc2nnc(C(CO)NC(=O)c3ccc(OC)cc3)n2C)cc1` (stereo not drawn), for which the “activity, positive = inhibition of toxin” value is -22.9% (inactive).

Consider `CCc1ccc(C(=O)c2oc3nc(C)cc(C)c3c2N)cc1`, for which the Potency is 5.04 µM (active).

As to `Nc1cc(N)nc(SCC(=O)Nc2ccc(Br)cc2Cl)n1`, the Potency was 11.3 µM (active).

`NNC(=O)c1ccc(NS(=O)(=O)c2ccc(Br)cc2)cc1`: the “activity, positive = inhibition of toxin” value was 3.16% (inactive).

Take `CCCC[C@@H]1C[C@H]1[C@@H](NC(=O)c1ccco1)c1ccc(Cl)cc1`: the Potency was 8.95 µM (active).

As for `CCOC(=O)C1(CCCc2ccccc2)CCN(C(=O)CCn2cncn2)CC1`, the “activity, positive = inhibition of toxin” value is 14.8% (inactive).

Turning to `NS(=O)(=O)c1ccc(CCNC(=O)c2ccc(NC3=NC4CS(=O)(=O)CC4S3)cc2)cc1` (stereo not drawn), the “activity, positive = inhibition of toxin” value is 25.9% (inactive).
